Experiment [1] can be described thus: P-glycoprotein substrates identified in KB-8-5-11 adenocarcinoma cell line, qHTS therapeutic library screen (AID 1346987). Note: nearly all actives have a fitted effect of over 65% in size. Note: potency is the fitted concentration of half-maximal effect. The procedure, abridged:
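KB-8-5-11: colchicine-selected sub-line of KB-3-1 over-expressing P-gp; assay medium lacked colchicine. 72 h drug exposure at 37 degree C, CellTiter-Glo.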

Experiment [2] has as its system Zika virus NS2B-NS3 protease (unlinked complex). Briefly: Primary screen GU Rhodamine qHTS for Zika virus inhibitors: Unlinked NS2B-NS3 protease assay (AID 1347159). Note: % is set by controls: 0 for no effect and ±100 for the full control effect; nearly all actives have a fitted effect of over 60% in size. The method, boiled down: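 Noncovalent NS2B hydrophilic domain/NS3 protease complex (25 nM final) in 10 mM Tris-HCl pH 8.0, 0.01% Tween 20, preincubated 15 min with compounds (up to 114 microM), then 1.5 microM Rhodamine110 substrate. Fluorescence change over 15 min fitted to 4-parameter Hill.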

A short description of experiment [3]: Primary qHTS for inhibitors of nuclear receptor binding SET domain protein 2 (NSD2) in an RCH-ACV wild type WT cells (2C) (AID 1645877). Note: nearly all actives have a fitted effect of over 70% in size. Note: potency is the fitted concentration of half-maximal effect.
The nature of experiment [4]: Primary fluorescence-based thiol-reactive (MSTI) qHTS assay for identification of artifact compounds. (AID 1845221). Note: nearly all actives have a fitted effect of over 65% in size. Note: potency is the fitted concentration of half-maximal effect. The method, boiled down:
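MSTI probe at 4 uM final in 2% DMSO/PBS pH 7.4; compounds, 1 h at room temperature in dark. Fluorescence Ex/Em 525/598 nm, normalised to Acetyl-MSTI and MSTI, fitted to 4-parameter Hill.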

Experiment [5] in a line: Primary redox qHTS assay for identification of artifact compounds. (AID 1845223).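 Note: 0% = DMSO and 100% = reference compound.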 The procedure, abridged: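 Amplex Red (25 uM) and HRP (250 mU/mL) in HBSS, with compounds for 15 min, then 250 uM DTT for 30 min, room temperature, dark. Fluorescence 525/598 nm read; normalized to DMSO and 10 uM DA3003; Hill fit.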
The subject of experiment [6] is KB-3-1. Briefly: Cytotoxic Profiling of Annotated Libraries Using Quantitative High-Throughput Screening (AID 1296008). For max response: % is set by controls: 0 for no effect and ±100 for the full control effect. Note: nearly all actives have a fitted effect of over 60% in size. Note: potency is the fitted concentration of half-maximal effect. The settings on record: Five cell lines viability, CellTiter-Glo ATP luminescence, 48-72 h; max response: stronger effect = lower value. The method, boiled down:
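Compounds were pin-transferred onto cells and incubated 48 or 72 hr at 37 degree Celsius, 95% humidity. CellTiter-Glo was added, plates sat 10 min at room temperature, then ATP-coupled luminescence was imaged as the viability read-out.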

Experiment [7] deals with SKOV3. Kind of experiment: Primary qHTS to identify gynecologic anti-cancer compounds using libraries of approved drugs and bioactive compounds (AID 1345084). Note: nearly all actives have a fitted effect of over 55% in size. Note: potency is the fitted concentration of half-maximal effect. Particulars: Gynecologic cancer cell panel viability, ATPlite luminescence, 48 h; series mostly up to 57.5 µM. The procedure, abridged:
(§1)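 Cells, 1,000 per well, plated 16 h, then exposed 48 h at 37 C to compounds. Viability by ATPlite luminescence after 15 min at room temperature.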

Experiment [8] can be described thus: P-glycoprotein substrates identified in KB-3-1 adenocarcinoma cell line, qHTS therapeutic library screen (AID 1346986). Note: nearly all actives have a fitted effect of over 60% in size. The procedure, abridged: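 KB-3-1 parental cells and P-gp-overexpressing KB-8-5-11 (colchicine omitted during assay) plated at 500 cells/well, dosed in dose-response, incubated 72 h at 37 degree C. CellTiter-Glo luminescence read; KB-8-5-11 also tested with tariquidar.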

The test system of experiment [9] is CRL-7250. Briefly: qHTS assay to identify novel small-molecules to repurpose for Merkel cell carcinoma treatment (AID 1296009). Note: nearly all actives have a fitted effect of over 60% in size. Particulars: MCC and control cell lines, CellTiter-Glo viability, 72 h; series mostly up to 92 µM. The procedure, abridged: (§2)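 Cells exposed to NPC (8-point) and MIPE (11-point) compound dilutions for 72 hr at 37 degree celsius; viability read by CellTiter-Glo luminescence, normalized to no-cell and DMSO in-plate controls.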

Experiment [10] deals with CAOV3. Kind of experiment: Primary qHTS to identify gynecologic anti-cancer compounds using libraries of approved drugs and bioactive compounds (AID 1345084). Note: nearly all actives have a fitted effect of over 55% in size. Note: potency is the fitted concentration of half-maximal effect. The settings on record: Gynecologic cancer cell panel viability, ATPlite luminescence, 48 h; series mostly up to 57.5 µM. The method, boiled down:
as §1

In experiment [11] the test system is HeLa. Described as above. Particulars: Gynecologic cancer cell panel viability, ATPlite luminescence, 48 h; series mostly up to 57.5 µM. The method, boiled down: as §1
Experiment [12] deals with Cytochrome P450 2C9 (Homo sapiens) (UniProt P11712). Briefly: Cytochrome P450 family 2 subfamily C member 9 (CYP2C9) small molecule antagonists: luciferase biochemical (cell-free) qHTS assay (AID 1645842; active = well fitted curve in the direction sought with a large enough effect in the repeat runs; an effect the other way counts as inactive or inconclusive; note: % is set by controls: 0 for no effect and ±100 for the full control effect; nearly all actives have a fitted effect of over 55% in size). The procedure, abridged: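 Luminescence, after 20 min with luciferin detection reagent, reflected CYP2C9 turnover during a 1 h NADPH-driven reaction at 37C. Enzyme-substrate mix contained 0.4% bovine serum albumin and was preincubated with compound 10 min at room temperature.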
Sequence of Cytochrome P450 2C9 (Homo sapiens) (P11712 whole entry, looked up): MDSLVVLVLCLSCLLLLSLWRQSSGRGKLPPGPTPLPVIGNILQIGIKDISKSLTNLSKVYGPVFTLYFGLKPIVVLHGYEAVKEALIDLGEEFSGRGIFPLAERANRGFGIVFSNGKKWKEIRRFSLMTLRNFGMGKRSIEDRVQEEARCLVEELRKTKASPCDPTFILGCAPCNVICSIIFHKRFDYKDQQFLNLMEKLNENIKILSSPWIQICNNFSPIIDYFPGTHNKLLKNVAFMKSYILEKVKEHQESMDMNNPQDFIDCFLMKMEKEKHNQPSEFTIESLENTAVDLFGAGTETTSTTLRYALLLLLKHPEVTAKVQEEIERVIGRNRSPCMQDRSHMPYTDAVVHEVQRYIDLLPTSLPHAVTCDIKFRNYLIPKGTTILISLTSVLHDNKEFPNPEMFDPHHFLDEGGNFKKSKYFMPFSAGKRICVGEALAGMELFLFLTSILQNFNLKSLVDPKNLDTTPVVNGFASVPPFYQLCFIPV

Experiment [13] concerns HACAT. Kind of experiment: qHTS assay to identify novel small-molecules to repurpose for Merkel cell carcinoma treatment (AID 1296009). Note: nearly all actives have a fitted effect of over 60% in size. Particulars: MCC and control cell lines, CellTiter-Glo viability, 72 h; at 44.8 µM (top of the series) unless noted. The procedure, abridged:
as §2

Experiment [14] deals with Cytochrome P450 2D6 (Homo sapiens) (UniProt P10635). Briefly: Cytochrome P450 family 2 subfamily D member 6 (CYP2D6) small molecule antagonists: luciferase biochemical (cell-free) qHTS assay (AID 1645840; active = well fitted curve in the direction sought with a large enough effect in the repeat runs; an effect the other way counts as inactive or inconclusive; note: nearly all actives have a fitted effect of over 55% in size; note: potency is the fitted concentration of half-maximal effect). The procedure, abridged: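 P450-Glo luminescent screen: recombinant CYP2D6 enzyme–proluciferin substrate mix preincubated with compound 10 min at room temperature, then NADPH regeneration added for 1 h at room temperature. Detection reagent added for 20 min; luciferin light read as relative luminescence units.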
Sequence of Cytochrome P450 2D6 (Homo sapiens) (P10635 whole entry, looked up): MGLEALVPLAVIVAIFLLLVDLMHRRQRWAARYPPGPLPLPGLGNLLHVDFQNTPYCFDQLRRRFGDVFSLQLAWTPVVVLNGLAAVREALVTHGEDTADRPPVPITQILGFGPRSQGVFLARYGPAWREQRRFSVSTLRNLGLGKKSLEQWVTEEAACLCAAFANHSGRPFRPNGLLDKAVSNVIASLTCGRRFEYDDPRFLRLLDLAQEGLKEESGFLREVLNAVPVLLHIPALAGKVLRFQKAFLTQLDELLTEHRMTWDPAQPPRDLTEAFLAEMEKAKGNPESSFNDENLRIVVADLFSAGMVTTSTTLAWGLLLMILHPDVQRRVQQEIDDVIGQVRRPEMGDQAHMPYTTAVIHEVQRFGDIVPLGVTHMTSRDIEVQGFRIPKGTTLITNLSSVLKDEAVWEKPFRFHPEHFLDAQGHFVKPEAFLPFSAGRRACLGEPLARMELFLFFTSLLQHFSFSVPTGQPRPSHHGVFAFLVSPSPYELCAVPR

Results filed as inconclusive are left out. Values without a mark were called inactive. The source made the active and inactive calls. Unless noted, calls come from the whole dose curve; as a rule, active = well fitted curve in the direction sought with a large enough effect; inconclusive = small, poorly fitted or top-dose-only effect, or another doubt; inactive = no such curve, though single readings can be large; an effect the other way counts as inactive or inconclusive.

Regarding `C[C@H]1C/C=C/[C@H]2[C@@H]3O[C@]3(C)[C@@H](C)[C@H]3[C@H](Cc4ccccc4)NC(=O)[C@]32OC(=O)O/C=C/[C@@](C)(O)C1=O`, the Potency in experiment [1] is 2240 nM (active); in experiment [3], 502 nM (active); in experiment [6], 563 nM (active); in [7], 2000 nM (active). Also, the Potency entry in [2], in experiment [4] and in experiment [5] was “inactive” each time.

On to `C=C(C)[C@@H]1[C@H]2OC(=O)[C@H]1[C@]1(O)C[C@H]3O[C@]34C(=O)O[C@H]2[C@]14C`, for which the Potency entry in experiment [8], in experiment [1], in experiment [2], in experiment [3], in experiment [4] and in experiment [5] was “inactive” each time. Also, the Potency result in experiment [9], in experiment [10], in [11] and in experiment [7] was “inactive” each time. In addition, the outcome in [6] was inactive.

Take `c1cncc(OC[C@@H]2CCN2)c1`: the Potency entry in experiment [1], in [2], in experiment [12], in [3], in experiment [4] and in experiment [5] was “inactive” in each case. Moreover, the Potency result in experiment [10], in experiment [11] and in experiment [7] was “inactive” in each case.

As for `CN1CCN(c2nc3ccccc3nc2Cl)CC1`, the Potency entry in [8], in experiment [1], in experiment [2], in experiment [3], in [5] and in experiment [10] was “inactive” throughout. Moreover, the Potency result in experiment [11] was “inactive”. The compound was classed as inactive in [6].

Take `Cc1cccc(NC(=O)N[C@H]2CN(C)c3ccccc3C(c3ccccc3)=N2)c1`: the Potency entry in experiment [2], in [4], in experiment [5], in experiment [10], in experiment [11] and in experiment [7] was “inactive” in each case. Besides, the result in experiment [13] was inactive.

Consider `COCC(C(=O)OC1CC2CCC(C1)N2C)c1ccccc1` (centres undefined), for which the Potency result in experiment [8], in experiment [2], in experiment [3], in experiment [4], in experiment [5] and in [10] was “inactive” each time. Further, the Potency entry in experiment [11] was “inactive”. Further, the result in experiment [13] was inactive.

As to `CCC1NC(=O)C2C(Cl)C(Cl)CN2C(=O)C(CC)NC(=O)CC(c2ccccc2)NC(=O)C(CO)NC1=O` (centres undefined), the Potency result in [1], in experiment [5] and in experiment [10] was “inactive” in each case. Also, the Potency in experiment [4] is 2320 nM (active). Moreover, the outcome in experiment [13] is “inactive [at 17.4 µM]”.

In the case of `Cc1ccccc1CN1CCC(N2CCC(n3c(=O)[nH]c4ccccc43)CC2)CC1`, the Potency result in [2], in experiment [12], in experiment [3], in experiment [4], in experiment [5] and in [11] was “inactive” each time. In addition, the Potency in [14] was 12000 nM (active).

As to `CC[C@@]1(O)C(=O)OCc2c1cc1n(c2=O)Cc2cc3c(OC)cccc3nc2-1`, the Potency is 805 nM (active) in experiment [1], 10.1 nM (active) in [3], 1280 nM (active) in experiment [6] and 447 nM (active) in experiment [7]. Besides, the Potency entry in experiment [2] and in experiment [4] was “inactive” each time.

Turning to `CN1C[C@@H]2CN(c3ccc(-c4ccccc4)nn3)C[C@@H]2C1`, the Potency result in [1], in [14], in [3], in experiment [4], in experiment [5] and in experiment [10] was “inactive” throughout. The Potency entry in experiment [11] and in experiment [7] was “inactive” each time.

With `C=C1C[C@]2(O)[C@@]3(C)CCC(=O)C(C)(C)C3=C(O)C(=O)[C@@]2(C)[C@@H]2C(=O)O[C@@](C)(C(=O)OC)C(=O)[C@@]12C`, the Potency result in [1], in [3], in [10], in experiment [11] and in [7] was “inactive” throughout. Moreover, the max response in [6] was 1.74%.

On to `N#CC(O[C@@H]1O[C@H](CO)[C@@H](O)[C@H](O)[C@H]1O)c1ccccc1` (some centres undefined), for which the Potency entry in experiment [1], in experiment [2], in [4], in [5], in experiment [9] and in experiment [10] was “inactive” throughout. Moreover, in experiment [7], the Potency entry was “inactive”.

Values taken from PubChem BioAssay (NCATS).
